According to the supplement of paper PMC8975748:
Structures can show the parent of a compound that is named as a salt. ± gives the standard deviation of the averaged measurements.

Assays:
[1] = test system: Saccharomyces cerevisiae BY4741 SeMeCo community; experiment: mean cell size (pixel area) (pixels); higher = larger cells; conditions: 10 µM; 24 h; SM minimal medium
In short: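 Mean cell pixel area per well was measured in a four-plasmid fluorescent community of Saccharomyces cerevisiae BY4741, where every plasmid complements one auxotrophy and carries a fluorescent marker. Cells from an overnight preculture at OD600 = 1.0 were diluted to OD600 = 0.3 and dispensed at 70 µl into 384-well plates acoustically predosed with drug to a final 10 µM in SM medium. Incubation lasted 24 h, followed by paraformaldehyde fixation, automated confocal imaging and analysis in Harmony. Reported figures are averaged over 3 replicates. Same SeMeCo high-content imaging drug screen: Selleck FDA-approved drugs at 10 µM, 24 h in SM medium, 384-well plates, 3 replicates.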

[2] = test system: Saccharomyces cerevisiae BY4741 SeMeCo community; experiment: z-score of prototroph abundance vs DMSO median; higher = larger share of this subpopulation than in DMSO controls; conditions: 10 µM; 24 h; SM minimal medium; subpopulation (auxotrophy): Prototroph
In short: (§1)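 Four plasmids, each restoring a single auxotrophy and encoding a distinct fluorescent protein, were carried by a Saccharomyces cerevisiae BY4741 community. After overnight growth to OD600 1.0 and dilution to 0.3, 70 µl per well was grown for 24 h in minimal SM medium on 384-well plates acoustically predosed with library drugs at 10 µM final. Following paraformaldehyde fixation, automated confocal microscopy was used, with single-auxotroph fluorescent strains defining thresholds and autofluorescence correction. Subpopulation abundance was then scored as a z-score against the vehicle-well median.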

[3] = test system: Saccharomyces cerevisiae BY4741 SeMeCo community; experiment: z-score of subpopulation abundance vs DMSO median, subpopulation auxotrophic for M; higher = larger share of this subpopulation than in DMSO controls; conditions: 10 µM; 24 h; SM minimal medium; subpopulation (auxotrophy): M
In short: as §1

[4] = test system: Saccharomyces cerevisiae BY4741 SeMeCo community; experiment: z-score of subpopulation abundance vs DMSO median, subpopulation auxotrophic for L; higher = larger share of this subpopulation than in DMSO controls; conditions: 10 µM; 24 h; SM minimal medium; subpopulation (auxotrophy): L
In short: as §1

[5] = test system: Saccharomyces cerevisiae BY4741 SeMeCo community; experiment: z-score of subpopulation abundance vs DMSO median, subpopulation auxotrophic for U; higher = larger share of this subpopulation than in DMSO controls; conditions: 10 µM; 24 h; SM minimal medium; subpopulation (auxotrophy): U
In short: as §1

[6] = test system: Saccharomyces cerevisiae BY4741 SeMeCo community; experiment: z-score of subpopulation abundance vs DMSO median, subpopulation auxotrophic for H; higher = larger share of this subpopulation than in DMSO controls; conditions: 10 µM; 24 h; SM minimal medium; subpopulation (auxotrophy): H
In short: as §1

[7] = test system: Saccharomyces cerevisiae BY4741 SeMeCo community; experiment: z-score of subpopulation abundance vs DMSO median, subpopulation auxotrophic for LU; higher = larger share of this subpopulation than in DMSO controls; conditions: 10 µM; 24 h; SM minimal medium; subpopulation (auxotrophy): LU
In short: as §1

[8] = test system: Saccharomyces cerevisiae BY4741 SeMeCo community; experiment: z-score of subpopulation abundance vs DMSO median, subpopulation auxotrophic for LM; higher = larger share of this subpopulation than in DMSO controls; conditions: 10 µM; 24 h; SM minimal medium; subpopulation (auxotrophy): LM
In short: as §1

[9] = test system: Saccharomyces cerevisiae BY4741 SeMeCo community; experiment: z-score of subpopulation abundance vs DMSO median, subpopulation auxotrophic for HM; higher = larger share of this subpopulation than in DMSO controls; conditions: 10 µM; 24 h; SM minimal medium; subpopulation (auxotrophy): HM
In short: as §1

[10] = test system: Saccharomyces cerevisiae BY4741 SeMeCo community; experiment: z-score of subpopulation abundance vs DMSO median, subpopulation auxotrophic for HU; higher = larger share of this subpopulation than in DMSO controls; conditions: 10 µM; 24 h; SM minimal medium; subpopulation (auxotrophy): HU
In short: as §1

[11] = test system: Saccharomyces cerevisiae BY4741 SeMeCo community; experiment: z-score of subpopulation abundance vs DMSO median, subpopulation auxotrophic for UM; higher = larger share of this subpopulation than in DMSO controls; conditions: 10 µM; 24 h; SM minimal medium; subpopulation (auxotrophy): UM
In short: as §1

[12] = test system: Saccharomyces cerevisiae BY4741 SeMeCo community; experiment: z-score of subpopulation abundance vs DMSO median, subpopulation auxotrophic for HL; higher = larger share of this subpopulation than in DMSO controls; conditions: 10 µM; 24 h; SM minimal medium; subpopulation (auxotrophy): HL
In short: as §1

[13] = test system: Saccharomyces cerevisiae BY4741 SeMeCo community; experiment: z-score of subpopulation abundance vs DMSO median, subpopulation auxotrophic for HLU; higher = larger share of this subpopulation than in DMSO controls; conditions: 10 µM; 24 h; SM minimal medium; subpopulation (auxotrophy): HLU
In short: as §1

[14] = test system: Saccharomyces cerevisiae BY4741 SeMeCo community; experiment: z-score of subpopulation abundance vs DMSO median, subpopulation auxotrophic for HLUM; higher = larger share of this subpopulation than in DMSO controls; conditions: 10 µM; 24 h; SM minimal medium; subpopulation (auxotrophy): HLUM
In short: as §1

[15] = test system: Saccharomyces cerevisiae BY4741 SeMeCo community; experiment: z-score of subpopulation abundance vs DMSO median, subpopulation auxotrophic for HUM; higher = larger share of this subpopulation than in DMSO controls; conditions: 10 µM; 24 h; SM minimal medium; subpopulation (auxotrophy): HUM
In short: as §1

[16] = test system: Saccharomyces cerevisiae BY4741 SeMeCo community; experiment: z-score of subpopulation abundance vs DMSO median, subpopulation auxotrophic for LUM; higher = larger share of this subpopulation than in DMSO controls; conditions: 10 µM; 24 h; SM minimal medium; subpopulation (auxotrophy): LUM
In short: as §1

Row | Structure (SMILES) | mean cell size [1] | z-score of prototroph abundance [2] | z-score of subpopulation abundance [3] | z-score of subpopulation abundance [4] | z-score of subpopulation abundance [5] | z-score of subpopulation abundance [6] | z-score of subpopulation abundance [7] | z-score of subpopulation abundance [8] | z-score of subpopulation abundance [9] | z-score of subpopulation abundance [10] | z-score of subpopulation abundance [11] | z-score of subpopulation abundance [12] | z-score of subpopulation abundance [13] | z-score of subpopulation abundance [14] | z-score of subpopulation abundance [15] | z-score of subpopulation abundance [16]
1 | C#C[C@]1(O)CC[C@H]2[C@@H]3CCc4cc(OC)ccc4[C@H]3CC[C@@]21C [Mestranol] | 12.4 ± 0.25 | 0.82 | -1.19 | 0.33 | -0.41 | -0.4 | -0.19 | -0.14 | -0.5 | -0.49 | -0.68 | -0.16 | -0.61 | 0.02 |  | 
2 | Cc1cc(-n2c(=O)[nH]c(=O)n(C)c2=O)ccc1Oc1ccc(SC(F)(F)F)cc1 [Toltrazuril] | 12.53 ± 0.12 | 0.02 | -0.11 | -0.15 | -0.51 | 0.2 | -0.65 |  | 0.1 | 0.29 |  | 0.24 | 0 | 0.28 | -0.45 | -0.13
3 | CCN(CC)CCOC(=O)c1ccc(N)cc1 [Procaine] |  | 0.34 | -1.12 | -0.42 | 1.32 |  | 0.48 | -0.46 | -0.99 | 0.81 | 0.14 | -0.79 | -1.15 | -0.71 | 0.39 | 0.13
4 | CO/N=C(\C(=O)N[C@@H]1C(=O)N2C(C(=O)OC(C)OC(C)=O)=C(COC(N)=O)CS[C@H]12)c1ccco1 (stereo partly specified) [Cefuroxime axetil] | 12.59 ± 0.065 | -0.04 | -0.61 | -0.95 | 1.94 | -0.4 | -0.86 | -1.34 | -0.74 | 0.15 | 0.26 | -0.54 | -0.22 | 0.39 |  | -0.64
5 | CC1(C)S[C@@H]2[C@H](NC(=O)[C@H](NC(=O)N3CCN(S(C)(=O)=O)C3=O)c3ccccc3)C(=O)N2[C@H]1C(=O)O [Mezlocillin Sodium] | 12.5 ± 0.21 |  | -0.07 | 0.24 | 0 | 0.1 | 0.6 | -0.38 |  | 0.3 | -0.36 | -0.55 | 0.28 | -0.69 | -0.29 | -0.16
6 | CC1(C)S[C@@H]2[C@H](NC(=O)[C@H](NC(=O)N3CCNC3=O)c3ccccc3)C(=O)N2[C@H]1C(=O)O [Azlocillin sodium salt] | 12.4 ± 0.27 |  | -0.54 | 1.83 |  | -0.59 | -0.34 | 1.34 |  | -1.18 | -1.29 |  | -0.4 | 0.63 | -1.31 | 0.86
7 | Nc1cc(C(Cl)=C(Cl)Cl)c(S(N)(=O)=O)cc1S(N)(=O)=O [Clorsulon] | 12.46 ± 0.016 | -0.96 | -0.33 | 0.16 | 0.03 |  | 0.95 | -0.35 | 0.02 | 0.32 | 0.16 |  | 0.22 | 0.24 |  | 1.09
